In PubChem BioAssay (NCI):
Compounds without any hit were thinned out: in the full panel of roughly 83,000, 20% have a hit.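 Compound tested at a single concentration for 48 hours in 96-well plates; a percent growth value below 10 was scored as active.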 The source made the active and inactive calls.

test system: NCI-H322M lung; experiment: NCI-60 one-dose screen, 48 h (100 = growth as untreated, 0 = no growth, -100 = all killed); details: 10 µM unless noted
Experimental: Growth inhibition of the NCI-H322M human Non-Small Cell Lung tumor cell line is measured as a screen for anti-cancer activity. Cells are grown in 96 well plates and exposed to the test compound for 48 hours. Compounds are tested at a single concentration, which is 10^-5 M for most compounds. The reported endpoint is percent growth (GI% or GIPRCNT), where numbers from 0 - 100% represent growth inhibition, and numbers from -100% - 0 represent cell death. For example, a value of 40 represents 60% growth inhibition. A value of 0 means no net growth occurred over the course of the experiment. A value of -40 indicates 40% of cells at the beginning of the experiment died by the end of the experiment. A value of -100 means all cells are dead at the end of the experiment.
NCI-60 Human Tumor Cell Lines Screen was performed using the standard one-dose NCI protocol, which is described in more detail at https://dtp.cancer.gov/discovery_development/nci-60/default.htm.
Compounds with GIPRCNT values below 10 were considered active. Activity score was based on GIPRCNT using the following formula: […]
Score is 0 for GIPRCNT values of 100 or above, 50 for GIPRCNT values of 0, and 100 for GIPRCNT values of -100.

Compound	growth
FC(F)(F)c1cccc(Oc2ccc(Nc3ncnc4ccc(OCCCN5CCOCC5)cc34)cc2Cl)c1	37.5% (inactive)
O=C(Nc1ccc(Cl)cc1)Nc1ccc(Cl)c(Cl)c1	23.7% (inactive)
COc1ccc(-n2cc(-c3cc(OC)c(OC)c(OC)c3)n(C(C)=O)c2=O)cc1	78.8% (inactive)
CC(=O)[C@@H]1CC[C@]2(C(N)=O)CC[C@]3(C)[C@H](CC[C@@H]4[C@@]5(C)CCC(=O)C(C)(C)[C@@H]5CC[C@]43C)[C@@H]12	99.3% (inactive)
Cc1ccc(-c2c(Br)c(OC(=O)CO[C@@H]3C[C@H](C)CC[C@H]3C(C)C)c(-c3ccc(C)cc3C)c(Br)c2OC(=O)CO[C@H]2C[C@@H](C)CC[C@@H]2C(C)C)c(C)c1	103% (inactive)
O=C1Nc2ccccc2/C1=C\c1cccc(/C=C2/C(=O)Nc3ccccc32)n1	-70.8% (active)
COc1ccc(Nn2c(SCC(=O)Nc3nc(-c4ccc(Cl)cc4)cs3)nc(C)c2C)cc1	112% (inactive)
Fc1ccc(C2CC(c3cccc(Nc4ccncc4)c3)=NN2c2ccccc2)cc1 (stereo not given)	70.6% (inactive)
CC1CCN(C(=O)OCc2nc3nc(Cl)nc(N4CCOCC4)c3[nH]2)CC1	68% (inactive)
NC(=O)c1cccc(-c2cc(C(N)=O)ccc2Cl)c1	92.3% (inactive)
CCCCCCCCCCCCCCCCCCOc1ccccc1N	81.7% (inactive)
O=C(N/N=C/c1ccc(F)cc1)c1ccccc1Nc1cccc(C(F)(F)F)c1	111% (inactive)
Cc1ccc(C(=O)Nc2ccccc2C(=O)N/N=C(\c2ccccc2)c2ccccn2)cc1	33.4% (inactive)
O=C(CN1CCOCC1)Nc1ccc2ncnc(Nc3ccc(Oc4cccc(C(F)(F)F)c4)c(Cl)c3)c2c1	16.6% (inactive)
CCN(CCNc1cc(OC)cc2cccnc12)CCc1ccccc1	108% (inactive)
CCCCCN1C=C/C(=C\C(=O)N(C)c2ccc(Br)cc2)c2ccccc21	98.8% (inactive)
COc1ccc(C2=C(c3ccccc3)c3ccc(OC(C)=O)cc3OC2(C)C)cc1	102% (inactive)
O=S(=O)(NCCNc1nccc(-c2c(-c3cccc(F)c3)nc3occn23)n1)c1cccc2ccccc12	74.8% (inactive)
CCN(CC)CCOC(COc1cc(C)cc(C)c1)COc1cc(C)cc(C)c1	48.7% (inactive)
Cc1ccc2[nH]c(=O)cc(-n3nncc3COc3ccc(C=O)cc3)c2c1	103% (inactive)

Compound	growth
C/C(=C(/c1ccccc1)c1ccc(OCC(O)CN2CCOCC2)cc1)c1ccccc1 (stereo not given)	95.4% (inactive)
CC(=O)OC1CCC2(C)C(CCC3C4CC=C(C(C)=O)C4(C)OC(=O)CC32)C1 (stereo not given)	95.7% (inactive)
COc1ccc(-c2nc(SCCC(C)C)nc(N/N=C(/C)c3ccc(C)cc3)c2C#N)cc1	87.4% (inactive)
Cc1cc(C)c(C=O)c(C)c1	106% (inactive)
O=C(Nc1ccc2cc3ccc(NC(=O)NC4CCCCC4)cc3nc2c1)NC1CCCCC1	104% (inactive)
CCOC(=O)Oc1c(OC)cc(C(=O)O[C@@H]2C[C@@H]3CN4CCc5c([nH]c6cc(OC)ccc56)[C@H]4C[C@@H]3[C@H](C(=O)OC)[C@H]2OC)cc1OC	102% (inactive)
CCNNC(=O)[C@@H]1[C@H](c2cc(OC)c(OC)c(OC)c2)c2cc3c(cc2[C@H](O)[C@H]1CO)OCO3	43.7% (inactive)
Cc1cc(Nc2cccc(C(F)(F)F)c2)n2c(nc3ccccc32)c1C#N	36.9% (inactive)
COC(=O)C(c1ccccc1)C(CC(=O)c1ccccc1)c1ccccc1 (stereo not given)	75.6% (inactive)
CCC(C)C(N)C(=O)NNc1n[nH]c(=S)n1N (stereo not given)	105% (inactive)
COc1ccc(C(O)c2cc3c(N)c(C(=O)Nc4ccccc4)sc3nc2C)cc1 (stereo not given)	35.4% (inactive)
CCCCCCNC(=O)Oc1ccc(/C(=C(/CC)Cc2ccccc2)c2ccc(OCCN(CC)CC)cc2)cc1	87.5% (inactive)
COc1ccc(C(=O)c2cc(C)c(OC)c(C)c2)c(OC)c1O	45.8% (inactive)
FCc1nc2nc(Cl)c(Cl)nc2[nH]1	113% (inactive)
O=C1CCC(NC(=S)Nc2ccccc2)N1 (stereo not given)	99.5% (inactive)
Clc1ccc(C2CC(c3cccc(Nc4ccncc4)c3)=NN2c2ccccc2)cc1 (stereo not given)	69.7% (inactive)
O=C(Nc1ccc(Nc2ncccn2)cc1)NC1C=c2ccccc2=CC1 (stereo not given)	111% (inactive)
CNC(=O)NCC1OC(n2cnc3c(NC(=O)Nc4ccccc4)ncnc32)C(O[Si](C)(C)C(C)(C)C)C1O[Si](C)(C)C(C)(C)C (stereo not given)	87.3% (inactive)
CC[C@@]12C=CCN3CC[C@]4(c5cc(NC(=O)COc6cc(OCC(=O)Nc7cc8c(cc7OC)N(C)[C@H]7[C@@](O)(C(=O)OC)[C@H](OC(C)=O)[C@]9(CC)C=CCN%10CC[C@]87[C@@H]%109)cc7oc(-c8ccccc8)cc(=O)c67)c(OC)cc5N(C)[C@@H]4[C@](O)(C(=O)OC)[C@H]1OC(C)=O)[C@H]32	45.9% (inactive)
CN(Cc1ccccc1)c1nc(Cl)c(C2CC(c3ccc(Cl)cc3)=Cc3[nH][nH]c(=O)c32)s1 (stereo not given)	110% (inactive)
